Laboratory results reported in PubChem BioAssay.
Activity calls are given as the source filed them.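 Rule for the calls: active = Her2 level under about 52% in both replicate screens, with viability over 70% of control (limit read from the data); inconclusive = Her2 under the limit in one screen only, or viability under 70%; inactive = Her2 level above the set limit.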

Test system: not listed separately
Experiment: Her2 expression decrease, cell viability multiplex – SKBR3 breast tumor cells, AlphaScreen, ATP viability, primary screen (AID 461);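 for Her2 level: lower value means less Her2 protein in the cells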;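 for viability: percent of carrier control wells set as 100% viability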
Details: SKBR3 Her2 protein level, 18-24 h, measured here: SKBR3 viability, ATP luminescence, at 10 µM
`CC1/C(=N/O)C(CN(C)C)C2CC1C2(C)C` (stereo not given) showed a viability of 107%. Work on `O=C(Nc1cccc(F)c1)c1ccc2c(c1)OCO2` yielded a viability of 97.5%. `COc1ccccc1N=Cc1nc(-c2ccccc2)oc1OC(C)=O` gave a viability of 99%. `CC(=O)Nc1ccc(S(=O)(=O)NCc2cn3c(C)csc3n2)cc1` gave a viability of 116%. Work on `O=C(c1ccccc1Br)N1CCN(c2ccccc2)CC1` yielded a viability of 85%. `COc1cccc(OC)c1C(=O)Nc1ccc(CN2CCCCC2)cc1` showed a viability of 98.5%. For `O=C(Cn1nnc(-c2ccccc2)n1)Nc1ccccc1N1CCOCC1`, the viability was 99.5%. Work on `CCCCSc1cc(C)nc2ncnn12` yielded a viability of 98.5%. Work on `COCCn1c(C)cc(C(=O)COC(=O)CCN2C(=O)c3ccccc3C2=O)c1C` yielded a viability of 94.5%. Work on `Cc1cc(=O)n(CC(C)C)c(O)c1C#N` yielded a viability of 106%. `Cc1nc2cc(Cl)ccc2n1CCO` gave a viability of 101%. `CCCN1CCN(C(=O)Cn2c(=O)oc3cc(S(=O)(=O)NCc4ccccc4)ccc32)CC1` gave a viability of 92.5%. Work on `COc1ccc2cc(C#N)c(SCC(=O)N3CCCC3)nc2c1` yielded a viability of 97%. `CCn1c(=O)cc(OCC(=O)NC2CCCCC2)c2ccccc21` gave a viability of 86%. Work on `CC(C(=O)Nc1ccccc1-c1ccccc1)N1CCN(C(=O)c2ccco2)CC1` (stereo not given) yielded a viability of 91.5%. Work on `Cc1c(C(=O)NCc2cccnc2)sc2ncn(CC(=O)N3CCCCC3C)c(=O)c12` (stereo not given) yielded a viability of 98%. For `O=C(c1cn(-c2ccccc2)nc1-c1cccs1)N1CCN(c2ccccn2)CC1`, the viability was 101%. Compound `CCOc1ccc2[nH]c(=O)c(C(c3nnnn3Cc3ccco3)N3CCC(C)CC3)cc2c1` (stereo not given) has a viability of 80.5%. Work on `c1ccc(-c2nnc(-c3ccco3)n2-c2ccccc2)cc1` yielded a viability of 81.5%. With `N#Cc1ccccc1NC(=O)CSc1nnc(-c2ccccc2)n1-c1ccccc1` the viability was 81.5%. For `Cc1ccc(-n2cnnn2)c2cccnc12`, the viability was 95.5%. `Cc1ccc(-c2[nH]nc3c2C(c2ccc(OC(=O)N4CCOCC4)cc2)C(C#N)=C(N)O3)cc1` (stereo not given) gave a viability of 89%. `CC(C)=CC(=O)N1CCCc2ccccc21` gave a viability of 112%. In the case of `CCOC(=O)c1cc2n(n1)C(C(F)(F)C(F)(F)F)CC(C)N2` (stereo not given), the viability is reported as 92%. In the case of `c1ccc(-c2ccccc2OCCn2cncn2)cc1`, the viability is reported as 93%. Compound `CC(C)Cn1c(N)c(C(=O)COC(=O)c2ccc3c(c2)OCCO3)c(=O)n(C)c1=O` has a viability of 87%. For `COc1ccc(Cn2c(CCCO)nc3ccccc32)cc1OC`, the viability was 98.5%. With `CN(C)C(=O)N1CCCC(C(=O)NCc2ccccc2)C1` (stereo not given) the viability was 89%. For `O=C(CN1C(=O)c2cccc3cccc1c23)N1CCN(c2ccccc2)CC1`, the viability was 100%. For `CC(C)(C)OC(=O)NCCc1nnc(SCC(=O)c2ccc(Cl)cc2)o1`, the viability was 97.5%. `CCOC(=O)N1CCN(c2c(N3CCN(c4ccccc4OC)CC3)c(=O)c2=O)CC1` gave a viability of 94.5%. In the case of `Cn1c(=O)c2ncn(CC(=O)NCCOc3ccc(C(C)(C)C)cc3)c2n(C)c1=O`, the viability is reported as 96.5%. With `COc1ccc(-c2cc(C(=O)NCc3ccc(Cl)cc3)no2)cc1OC` the viability was 92.5%. With `CCOC(=O)c1ccc(NC(=O)CCNc2c(N3CCCC3)c(=O)c2=O)cc1` the viability was 104%. `CCOC(=O)CSc1nnc(CCc2nc3ccccc3[nH]2)n1C` gave a viability of 118%. `CCOc1ccc(-c2nnn(CCC(=O)O)n2)cc1OC` gave a viability of 95.5%. With `CCCCNC(=O)CN(C1CCCCC1)S(C)(=O)=O` the viability was 104%. In the case of `CCOCCCNC(=O)C1CCC(=O)N1CCc1ccccc1` (stereo not given), the viability is reported as 100%. Work on `OC(COc1ccc2ccccc2c1)CN1CCOCC1` (stereo not given) yielded a viability of 98.5%. With `COc1ccccc1CN1C(=O)CCC1(C)C(=O)NC1CCCCCC1` (stereo not given) the viability was 83%.

Target: Receptor tyrosine-protein kinase erbB-2 (Homo sapiens) (UniProt P04626)
Sequence (P04626 whole entry, looked up): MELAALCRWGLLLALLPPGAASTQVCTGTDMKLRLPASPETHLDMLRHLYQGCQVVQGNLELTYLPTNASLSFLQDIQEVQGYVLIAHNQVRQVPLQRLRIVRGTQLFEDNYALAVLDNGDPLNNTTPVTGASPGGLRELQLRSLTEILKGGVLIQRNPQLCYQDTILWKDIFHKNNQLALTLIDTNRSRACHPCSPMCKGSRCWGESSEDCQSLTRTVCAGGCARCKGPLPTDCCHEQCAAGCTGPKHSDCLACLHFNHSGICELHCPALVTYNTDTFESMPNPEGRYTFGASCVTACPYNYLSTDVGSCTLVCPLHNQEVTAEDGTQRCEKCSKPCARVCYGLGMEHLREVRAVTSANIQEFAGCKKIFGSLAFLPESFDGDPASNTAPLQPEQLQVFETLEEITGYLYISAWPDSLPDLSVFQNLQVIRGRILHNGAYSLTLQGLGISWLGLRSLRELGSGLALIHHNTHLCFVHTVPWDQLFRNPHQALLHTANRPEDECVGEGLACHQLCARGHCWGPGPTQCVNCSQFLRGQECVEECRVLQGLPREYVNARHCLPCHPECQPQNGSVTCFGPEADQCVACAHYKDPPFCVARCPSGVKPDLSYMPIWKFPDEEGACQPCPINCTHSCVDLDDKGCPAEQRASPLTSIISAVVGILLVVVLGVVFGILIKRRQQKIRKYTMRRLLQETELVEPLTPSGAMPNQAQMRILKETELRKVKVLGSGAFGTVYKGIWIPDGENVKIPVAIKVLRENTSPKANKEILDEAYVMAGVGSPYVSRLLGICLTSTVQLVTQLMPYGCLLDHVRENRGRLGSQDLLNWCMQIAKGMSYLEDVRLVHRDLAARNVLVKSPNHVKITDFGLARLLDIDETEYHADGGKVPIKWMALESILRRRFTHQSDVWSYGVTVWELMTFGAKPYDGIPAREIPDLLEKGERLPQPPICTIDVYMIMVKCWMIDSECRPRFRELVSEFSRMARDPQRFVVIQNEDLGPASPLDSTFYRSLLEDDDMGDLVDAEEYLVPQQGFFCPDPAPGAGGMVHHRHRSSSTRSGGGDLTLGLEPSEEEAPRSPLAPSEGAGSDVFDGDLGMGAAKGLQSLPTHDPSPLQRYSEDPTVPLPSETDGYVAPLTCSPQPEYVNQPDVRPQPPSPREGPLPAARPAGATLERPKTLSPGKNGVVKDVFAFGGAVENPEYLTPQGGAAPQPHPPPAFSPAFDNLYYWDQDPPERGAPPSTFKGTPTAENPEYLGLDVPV
Experiment: as above
Details: 18-24 h, at 10 µM, stronger effect = lower value
For `CC1/C(=N/O)C(CN(C)C)C2CC1C2(C)C` (stereo not given), the Her2 level was 84.5% (inactive). For `O=C(Nc1cccc(F)c1)c1ccc2c(c1)OCO2`, the Her2 level was 106% (inactive). In the case of `COc1ccccc1N=Cc1nc(-c2ccccc2)oc1OC(C)=O`, the Her2 level is reported as 82.5% (inactive). With `CC(=O)Nc1ccc(S(=O)(=O)NCc2cn3c(C)csc3n2)cc1` the Her2 level was 106% (inactive). With `O=C(c1ccccc1Br)N1CCN(c2ccccc2)CC1` the Her2 level was 83.5% (inactive). In the case of `COc1cccc(OC)c1C(=O)Nc1ccc(CN2CCCCC2)cc1`, the Her2 level is reported as 84% (inactive). With `O=C(Cn1nnc(-c2ccccc2)n1)Nc1ccccc1N1CCOCC1` the Her2 level was 98% (inactive). With `CCCCSc1cc(C)nc2ncnn12` the Her2 level was 131% (inactive). With `COCCn1c(C)cc(C(=O)COC(=O)CCN2C(=O)c3ccccc3C2=O)c1C` the Her2 level was 98.5% (inactive). In the case of `Cc1cc(=O)n(CC(C)C)c(O)c1C#N`, the Her2 level is reported as 98% (inactive). For `Cc1nc2cc(Cl)ccc2n1CCO`, the Her2 level was 95.5% (inactive). For `CCCN1CCN(C(=O)Cn2c(=O)oc3cc(S(=O)(=O)NCc4ccccc4)ccc32)CC1`, the Her2 level was 95% (inactive). With `COc1ccc2cc(C#N)c(SCC(=O)N3CCCC3)nc2c1` the Her2 level was 81% (inactive). In the case of `CCn1c(=O)cc(OCC(=O)NC2CCCCC2)c2ccccc21`, the Her2 level is reported as 98.5% (inactive). For `CC(C(=O)Nc1ccccc1-c1ccccc1)N1CCN(C(=O)c2ccco2)CC1` (stereo not given), the Her2 level was 95% (inactive). With `Cc1c(C(=O)NCc2cccnc2)sc2ncn(CC(=O)N3CCCCC3C)c(=O)c12` (stereo not given) the Her2 level was 88.5% (inactive). With `O=C(c1cn(-c2ccccc2)nc1-c1cccs1)N1CCN(c2ccccn2)CC1` the Her2 level was 79.5% (inactive). For `CCOc1ccc2[nH]c(=O)c(C(c3nnnn3Cc3ccco3)N3CCC(C)CC3)cc2c1` (stereo not given), the Her2 level was 81.5% (inactive). In the case of `c1ccc(-c2nnc(-c3ccco3)n2-c2ccccc2)cc1`, the Her2 level is reported as 78% (inactive). In the case of `N#Cc1ccccc1NC(=O)CSc1nnc(-c2ccccc2)n1-c1ccccc1`, the Her2 level is reported as 83% (inactive). For `Cc1ccc(-n2cnnn2)c2cccnc12`, the Her2 level was 92% (inactive). For `Cc1ccc(-c2[nH]nc3c2C(c2ccc(OC(=O)N4CCOCC4)cc2)C(C#N)=C(N)O3)cc1` (stereo not given), the Her2 level was 93% (inactive). For `CC(C)=CC(=O)N1CCCc2ccccc21`, the Her2 level was 90% (inactive). With `CCOC(=O)c1cc2n(n1)C(C(F)(F)C(F)(F)F)CC(C)N2` (stereo not given) the Her2 level was 93.5% (inactive). In the case of `c1ccc(-c2ccccc2OCCn2cncn2)cc1`, the Her2 level is reported as 79% (inactive). For `CC(C)Cn1c(N)c(C(=O)COC(=O)c2ccc3c(c2)OCCO3)c(=O)n(C)c1=O`, the Her2 level was 102% (inactive). In the case of `COc1ccc(Cn2c(CCCO)nc3ccccc32)cc1OC`, the Her2 level is reported as 97.5% (inactive). For `CN(C)C(=O)N1CCCC(C(=O)NCc2ccccc2)C1` (stereo not given), the Her2 level was 92% (inactive). In the case of `O=C(CN1C(=O)c2cccc3cccc1c23)N1CCN(c2ccccc2)CC1`, the Her2 level is reported as 103% (inactive). In the case of `CC(C)(C)OC(=O)NCCc1nnc(SCC(=O)c2ccc(Cl)cc2)o1`, the Her2 level is reported as 106% (inactive). For `CCOC(=O)N1CCN(c2c(N3CCN(c4ccccc4OC)CC3)c(=O)c2=O)CC1`, the Her2 level was 104% (inactive). For `Cn1c(=O)c2ncn(CC(=O)NCCOc3ccc(C(C)(C)C)cc3)c2n(C)c1=O`, the Her2 level was 110% (inactive). For `COc1ccc(-c2cc(C(=O)NCc3ccc(Cl)cc3)no2)cc1OC`, the Her2 level was 88.5% (inactive). In the case of `CCOC(=O)c1ccc(NC(=O)CCNc2c(N3CCCC3)c(=O)c2=O)cc1`, the Her2 level is reported as 96.5% (inactive). In the case of `CCOC(=O)CSc1nnc(CCc2nc3ccccc3[nH]2)n1C`, the Her2 level is reported as 112% (inactive). In the case of `CCOc1ccc(-c2nnn(CCC(=O)O)n2)cc1OC`, the Her2 level is reported as 84% (inactive). With `CCCCNC(=O)CN(C1CCCCC1)S(C)(=O)=O` the Her2 level was 107% (inactive). With `CCOCCCNC(=O)C1CCC(=O)N1CCc1ccccc1` (stereo not given) the Her2 level was 95.5% (inactive). In the case of `OC(COc1ccc2ccccc2c1)CN1CCOCC1` (stereo not given), the Her2 level is reported as 87% (inactive). With `COc1ccccc1CN1C(=O)CCC1(C)C(=O)NC1CCCCCC1` (stereo not given) the Her2 level was 99% (inactive).
